Measured values as given in PubChem BioAssay AID1117319 (Southern Research Institute, 2015).
Where “and” joins values, the source holds several entries; their conditions need not be identical. Identical values can stand only once. About 1,500 (0.58%) of roughly 260,000 compounds were called active. Inconclusive results (about 5%) are left out.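 How the source made its calls: active means inhibition above a set limit at one or more doses, reproduced on every date tested; inconclusive means results disagree between test dates, or hit never tested in dose response; inactive means the rest.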 A selection follows. Entries with a potency or affinity are not part of this list.

These compounds were tested against Virion infectivity factor (Human immunodeficiency virus type 1 group M subtype B (isolate BH10)) + Virion infectivity factor (Human immunodeficiency virus type 1 group M subtype B (isolate BRU/LAI)) + Virion infectivity factor (Human immunodeficiency virus type 1 group M subtype B (isolate PCV12)) + Virion infectivity factor (Human immunodeficiency virus type 1 group M subtype B (isolate HXB2)) + DNA dC->dU-editing enzyme APOBEC-3G (Homo sapiens) (UniProt P69720+P69721+P69722+P69723+Q9HC16) (assay: HIV-1 Vif–A3G interaction blockers – biochemical, TR-FRET, GST-Vif 1-94, biotin-A3G peptide, dose response retest, primary screen (AID 1117319;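 further: Vif residues 1-94 fused to GST binding biotinylated APOBEC3G peptide 110-148; 0% = full assay without inhibitor and 100% = GST in place of GST-Vif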)). Conditions: TR-FRET GST-Vif / biotin-A3G peptide binding; stronger effect = higher value.

inhibition, inactive:
Cc1ccc(C)n1-c1ccsc1C(=O)CC#N 22.9%
CC(C)(C)NC(=O)c1sccc1C(=O)O 9.39%
O=C(CNC(=O)c1cccc(Cl)c1)NCCCSc1ccccc1 -1.26%
Nc1nc(N)c2cc(Sc3ccc(Cl)cc3)ccc2n1 -22.4%
Cc1cc(-c2ccccc2)n(-c2ccccc2)n1 3.24%
Cc1cc(-c2ccco2)n(CC(=O)O)n1 5.45%
COc1ccc(NC(=S)NCCc2ccccc2)c(OC)c1 18.1%
COc1ccc(NC(=S)NCCc2c[nH]c3ccccc23)c(OC)c1 20.9%
COc1cc(OC)cc(C(=O)N2CCCC(c3nc(-c4ccc(C)o4)no3)C2)c1 (stereo unspecified) 32.4%
COc1cccc(CN2CC(C(=O)N(C)CCCC3CCCC3)CCC2=O)c1 (stereo unspecified) -1.28%
CCC(C)(C)n1nnnc1C(c1cc2cc(OC)ccc2[nH]c1=O)N1CCc2ccccc21 (stereo unspecified) 3.72% and -1.49%
Cc1ccc2[nH]c(=O)c(C(c3nnnn3C3CCCC3)N3CCCc4ccccc43)cc2c1 (stereo unspecified) 16.5%
O=c1cc(CSc2nnc(Nc3ccccc3F)s2)nc2sccn12 -10.7%
COc1cc(C(=O)NCC(c2ccco2)N2CCCC2)ccc1OCc1ccccc1 (stereo unspecified) 3.67%
COc1ccccc1C(CNC(=O)c1ccc(OCc2c(C)noc2C)cc1)N1CCCC1 (stereo unspecified) 7.05%
Cc1ccc(NC(=O)COC(=O)CN2CCSC2=O)cc1Cl 7.83%
Cc1ccc(/C=N/N=C/c2ccc(C)cc2)cc1 1.03%
Cc1ccc(/C=C2/CNC/C(=C/c3ccc(C)cc3)C2=O)cc1 4.14%
Cc1nc2ccccc2n1CCN1CCOCC1 -1%
COC(=O)c1nn(-c2ccc(Oc3ccccc3)cc2)c(=O)cc1O 2.63%
Nc1ccc(S(=O)(=O)N2CCOCCOCCOCCOCCOCC2)cc1 1.81%
C=C(C)C(=O)OCC(=O)NCc1ccccc1 -3.45%
Oc1ccccc1/C=N/NC1=NCCCCC1 -2.42%
Oc1ccc(/C=N/NC2=NCCCCC2)cc1 27.5%
O=C(O)c1cccc(S(=O)(=O)Nc2cccc(S(=O)(=O)N3CCCCCC3)c2)c1 4%
Cc1cccc(N(Cc2ccccc2F)S(C)(=O)=O)c1 22.4%
CC(C)C1=Nc2cccc3cccc(c23)N1 -3.35%
c1coc(C2=Nc3cccc4cccc(c34)N2)c1 8.06%
COc1ccc(C2=Nc3cccc4cccc(c34)N2)cc1 -2.87%
Fc1ccc(C2=Nc3cccc4cccc(c34)N2)cc1 -0.82%
CC(=C\c1ccccc1)/C=C1/SC(=S)N(CCC(=O)O)C1=O -2.12%
CC(=C\c1ccccc1)/C=C1/SC(=O)N(CCCC(=O)Nc2ccc(C(=O)O)cc2)C1=O 0.71%
CC(=C\c1ccccc1)/C=C1/SC(=S)N(CCCC(=O)O)C1=O 2.05%
CC(=O)c1ccc(NC(=O)CCCN2C(=O)/C(=C/C(C)=C/c3ccccc3)SC2=S)cc1 4.61%
CC1=C(C(=O)N(C)C)C(c2cccs2)NC(=O)N1 (stereo unspecified) 4.4%
O=C(CS(=O)(=O)c1ccc(F)cc1)N1CCN(c2ccccc2)CC1 -1.09%
c1ccc(Nc2ccccc2)cc1 -0.33%
Cc1ccc(Nc2ccccc2)cc1 6.07%
Cc1cc(NC(=O)CSc2nnc(C)n2-c2ccccc2)no1 1.46%
COc1ccc2c(c1)O[C@H](c1ccc3c(c1)OCO3)[C@@H](OC(=O)N[C@H]1CCCc3ccccc31)C2=O 4.66%
COC(=O)[C@@H](NC(=O)O[C@H]1C(=O)c2ccc(OC)cc2O[C@@H]1c1ccc2c(c1)OCO2)C(C)C 12.9%
CC(OC(=O)CCc1nc2ccccc2[nH]c1=O)C(=O)c1ccccc1 (stereo unspecified) 6.75%
COC(=O)c1ccc2c(=O)[nH]c(CN3c4ccccc4CC3C)nc2c1 (stereo unspecified) 8.14%
CC1Cc2ccccc2N1Cc1nc2cc(Cl)ccc2c(=O)[nH]1 (stereo unspecified) 7.91%
O=C(Cn1cnc2ccccc21)NCCCN1CCOCC1 -5.55%
O=C(NNS(=O)(=O)c1ccccc1[N+](=O)[O-])c1ccc(F)cc1 -0.91%
O=C1NC(=O)/C(=C\c2ccc(Sc3ccc(Cl)cc3)o2)N1 21.1%
O=C1NC(=O)/C(=C/c2ccc(N3CCOCC3)o2)N1 12.2%
Cc1nnc(SCC(=O)NNC(=O)c2ccco2)n1-c1ccccc1 6.15%
Cc1cccc(N2CC(C(=O)Nc3ccccc3N3CCOCC3)CC2=O)c1C (stereo unspecified) -2.77%
CCn1c(SCC(=O)Nc2cc(C)on2)nnc1-c1ccccc1 -1.57%
CCCCn1c(SCC(=O)Nc2cc(C)on2)nnc1-c1cccnc1 -3.02%
CCc1nc(SCC(=O)c2ccccc2)c2c(=O)n(C)c(=O)n(C)c2n1 -11.9%
CC1(c2ccc([N+](=O)[O-])cc2)NC(=O)N(CC(=O)Nc2cccnc2Cl)C1=O (stereo unspecified) -4.51%
COc1cc(N=C2C(=O)N3c4c(cccc42)C(C)=CC3(C)C)cc(OC)c1 -3.94%
CC1=CC(C)(C)N2C(=O)C3(C(C#N)=C(N)Oc4cc(O)ccc43)c3cccc1c32 (stereo unspecified) 4.05%
CN(C)c1oc(-c2ccco2)nc1S(=O)(=O)c1ccc(Br)cc1 10.3%
CC(C)CNC(=O)c1coc(=O)c(Br)c1 12.1%
COc1ccccc1NC(=O)c1coc(=O)c(Br)c1 13.2%
O=C(Nc1ccc(Br)cn1)c1cccc(C(=O)Nc2ccc(Br)cn2)c1 -16%
Cc1cc(NC(=O)c2coc(=O)c(Br)c2)ccc1C(C)C 10.6%
O=C(Nc1ccc(Br)cn1)c1ccc2ccccc2c1 -12.4%
O=C(NCCc1ccc(F)cc1)c1coc(=O)c(Br)c1 -6.83%
CCCN(CC(=O)Nc1ccccc1OC)C(=O)c1ccc2[nH]c3c(c2c1)CC(C)CC3 (stereo unspecified) 2.48%
C[C@@H]1NC(=O)[C@H](CC(N)=O)NC(=O)c2cc([N+](=O)[O-])cc(I)c2OCC[C@@H](C(=O)NC(CC(=O)O)C(N)=O)NC1=O (stereo partly specified) 10.6%
Cc1csc(SC(C)C(=O)Nc2ccccc2C)n1 (stereo unspecified) -12.6%
Cc1ccc(C2=NC(C)(C)N=C2SCC(=O)Nc2ccc(Cl)cc2)cc1 2.26%
O=C(NC(=S)Nc1cc(-c2nc3ccccc3[nH]2)ccc1Cl)c1ccc2c(c1)OCO2 6.14%
C[C@H]1CN([C@@H](C)CO)C(=O)CCCn2nncc2CO[C@@H]1CN(C)Cc1ccc(Cl)c(Cl)c1 -0.91%
CCN(CC)c1ccc(/C=N/NS(=O)(=O)c2ccc(CNC(C)=O)cc2)cc1 -3.65%
COc1cccc(OCc2cc(/C=N/NC(=O)c3ccn[nH]3)ccc2OC)c1 0.65%
COC(=O)C1=C(N)N(c2ccc(F)cc2)C2=C(C(=O)CCC2)C1c1ccc2c(c1)OCO2 (stereo unspecified) -32.1%
Cn1c(SCCOc2ccc(F)cc2)nnc1-c1ccncc1 -1.32%
Cn1c(SCCOc2ccc(Cl)cc2)nnc1-c1ccncc1 3.6%
CCOc1ccccc1NC(=S)NCC1CCCO1 (stereo unspecified) -2.09%
CCOc1ccc(C(=O)NCC2CCCO2)cc1OCC (stereo unspecified) 1.97%
CC(=O)c1c(C)[nH]c(C(=O)NCc2ccc(F)cc2)c1C -3.52%
NC(=O)NC(=O)COC(=O)c1ccc(Cl)c(S(=O)(=O)N(Cc2ccccc2)c2ccc(Cl)cc2)c1 -3.29%
Cc1cccc(Nc2nc(-c3cccs3)cs2)n1 8.51%
CCNc1c(C(=O)O)ccc2c1C(=O)c1ccccc1C2=O 32.2%
O=C(O)c1ccc2c(c1Nc1ccccc1)C(=O)c1ccccc1C2=O -2.59%
COc1ccc(C(=O)NC2CC2)cc1OC1CCN(Cc2ccccc2F)CC1 -1.16%
Nc1nnnn1/N=C/c1cccc(O)c1 9.19%
O=C(CSc1nc(O)c(C2CCCCC2)c(=O)[nH]1)NCC1CCCO1 (stereo unspecified) 14.4%
Cc1ccc(CNC(=O)C2CC(=O)N(c3ccc(OCC(=O)N4CCCC4)cc3)C2)cc1 (stereo unspecified) -0.42%
O=C(c1ccc(Cl)cc1)c1cnc(-c2ccccc2)s1 -2.61%
O=C1OC(c2ccc(F)cc2)=C/C1=C\c1ccc(O)cc1 -0.55%
Cc1ccc(C=C2C=C(c3ccccc3)OC2=O)cc1 6.6%
C=CCN(C(=O)Nc1ccc(OC)cc1)c1nnc(-c2ccncc2)s1 -4.12%
Cc1cc(NC(=O)CCl)n(-c2nc3ccccc3s2)n1 -1.34%
CC(=O)Nc1cc(C)nn1-c1nc2ccccc2s1 -19.4%
O=C1CSC(c2ccc(Cl)cc2)N1c1cccnc1 (stereo unspecified) 3.17%
CCOC(=O)C1CCN(c2ncnc3c2cnn3-c2ccc(Cl)cc2)CC1 -26.4%
CCOC(=O)C1CCCN(c2ncnc3c2cnn3-c2ccc(OC)cc2)C1 (stereo unspecified) -2.45%
O=C(CSc1ccc(Cl)cc1)NNC(=O)c1ccco1 2.28%
O=C(CCSc1ccc(Cl)cc1)c1ccco1 2.25%
